# Assay results reported in PubChem BioAssay (NCI).
# Values joined by “and” are separate entries in the source; they are usually repeats but may differ in a detail not shown here. Equal values may be shown once. About 83,000 compounds went through this panel and 20% of them were active in at least one assay; those are over-represented in the sample as a whole.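 Cell lines were cultured in 96-well plates, exposed to a single compound concentration, and assessed for percent growth 48 hours later.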 Active and inactive are the calls of the source. How the source made its calls: active means growth percent below 10; inactive means the rest.
# System: HL-60(TB) leukemia
# Test: NCI-60 one-dose screen, 48 h (100 = growth as untreated, 0 = no growth, -100 = all killed)
# Details: 10 µM unless noted
row,SMILES,growth
1,c1ccc(CNc2c3ccccc3nc3ccccc23)cc1,43.8% (inactive)
2,CCCC1=NNC(=O)C1,95.6% (inactive)
3,COc1ccc(-c2cc(-c3cc4ccccc4oc3=O)n(-c3ccccc3)n2)cc1,91.6% (inactive)
4,CCOc1ccc(/C=N/Nc2cc(C)nc3ccc(Cl)cc23)cc1,-51.7% (active)
5,O=c1oc2ccc([N+](=O)[O-])cc2cc1Br,105% (inactive)
6,O=C1C(=O)c2ccccc2C(O)=C1CC=C(Cl)Cl,31.3% (inactive) and 44.6% (inactive)
7,Cc1nc(N)sc1Sc1nc2ccc(Cl)cc2c(=O)n1-c1ccc(Oc2ccccc2)cc1,59.4% (inactive)
8,COc1ccc(-c2nc3sc(C)nn3c2-c2nc3cc(C)c(C)cc3[nH]2)cc1,112% (inactive)
9,CC(C)(C)CC(C)(C)c1ccc(OCCOCCSC(=N)N)cc1,-51.7% (active)
10,COc1ccc(OC)c(-c2nc(SCC(=O)c3ccc(C#N)cc3)[nH]c(=O)c2C#N)c1,106% (inactive)
11,Cc1c(C)c(N2C(=O)C=CC2=O)c(C)c(C)c1N1C(=O)C=CC1=O,57.5% (inactive)
12,COC(=O)CC[C@H](C)[C@H]1CC[C@H]2[C@@H]3CC[C@@H]4CC5(CC[C@]4(C)[C@H]3CC(=O)[C@]12C)Nc1ccccc1NC5=NC(C)(C)C (stereo not given in full),43.6% (inactive)
13,O=C1c2cc3c(cc2-c2c1c1ccc(Cl)cc1c(=O)n2CCCNCCO)OCO3,-64% (active)
14,Nc1nc(N)nc(N2CCCCC2)n1,97.9% (inactive)
15,CCN(CC)CCNc1cc(-c2cccc(OC(F)(F)F)c2)nc2ccc(N3CCCC3)cc12,-55.4% (active) and -26.1% (active) and 12.6% (inactive)
16,O=C1c2c(c3c4ccc(Br)cc4oc3c3[nH]c4ccccc4c23)C(=O)N1O,25% (inactive)
17,NS(=O)(=O)OCC1OC(n2cnc3cncnc32)C(O)C1O (stereo not given),37.8% [0.1 µM] (inactive) and 27.5% [0.1 µM] (inactive)
18,N#Cc1c(N)[nH]c(S)c1C#N,99% (inactive)
19,O=C(O)/C=C(\c1nc2ccc([N+](=O)[O-])cc2[nH]1)c1cc(Cl)ccc1O,10.8% (inactive)
20,COc1ccc2sc3c(NCCCN(C)C)nc4ccccc4c3c(=O)c2c1,38.7% (inactive)
21,O=c1[nH]c2ccccc2n1C1CCN(CCOc2ccccc2)CC1,50% (inactive)
22,O=C1/C(=C/c2ccc(F)cc2)COc2ccc(O)cc21,19.1% (inactive)
23,COc1ccc(-c2nocc2-c2cccs2)cc1,115% (inactive)
24,COc1cc(Cl)cc(-c2nn(C(=O)NCCN3CCOCC3)cc2-c2ccncc2)c1,55.7% (inactive)
25,Nc1nc(-c2cc3ccccc3o2)cc(=O)c(=O)[nH]1,107% (inactive)
